The entries come from a sample that favours hits as a whole.
IDE exosite inh: exo-site inhibitors of human IDE, primary screen, biochemical, fluorescence anisotropy, probe displacement; AID 1259349, 2017; z-score at 20 µM; actives 6.3% (n = 17,000); purified IDE, FL-6b probe fluorescence polarization; active compounds read low;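 active = z-score of -3 or lower, meaning strong loss of probe binding signal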;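 also: His-tagged human IDE residues 42-1019 made in E. coli with 30 nM FL-6b probe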
Target sequence (P14735 42-1019 limits assumed): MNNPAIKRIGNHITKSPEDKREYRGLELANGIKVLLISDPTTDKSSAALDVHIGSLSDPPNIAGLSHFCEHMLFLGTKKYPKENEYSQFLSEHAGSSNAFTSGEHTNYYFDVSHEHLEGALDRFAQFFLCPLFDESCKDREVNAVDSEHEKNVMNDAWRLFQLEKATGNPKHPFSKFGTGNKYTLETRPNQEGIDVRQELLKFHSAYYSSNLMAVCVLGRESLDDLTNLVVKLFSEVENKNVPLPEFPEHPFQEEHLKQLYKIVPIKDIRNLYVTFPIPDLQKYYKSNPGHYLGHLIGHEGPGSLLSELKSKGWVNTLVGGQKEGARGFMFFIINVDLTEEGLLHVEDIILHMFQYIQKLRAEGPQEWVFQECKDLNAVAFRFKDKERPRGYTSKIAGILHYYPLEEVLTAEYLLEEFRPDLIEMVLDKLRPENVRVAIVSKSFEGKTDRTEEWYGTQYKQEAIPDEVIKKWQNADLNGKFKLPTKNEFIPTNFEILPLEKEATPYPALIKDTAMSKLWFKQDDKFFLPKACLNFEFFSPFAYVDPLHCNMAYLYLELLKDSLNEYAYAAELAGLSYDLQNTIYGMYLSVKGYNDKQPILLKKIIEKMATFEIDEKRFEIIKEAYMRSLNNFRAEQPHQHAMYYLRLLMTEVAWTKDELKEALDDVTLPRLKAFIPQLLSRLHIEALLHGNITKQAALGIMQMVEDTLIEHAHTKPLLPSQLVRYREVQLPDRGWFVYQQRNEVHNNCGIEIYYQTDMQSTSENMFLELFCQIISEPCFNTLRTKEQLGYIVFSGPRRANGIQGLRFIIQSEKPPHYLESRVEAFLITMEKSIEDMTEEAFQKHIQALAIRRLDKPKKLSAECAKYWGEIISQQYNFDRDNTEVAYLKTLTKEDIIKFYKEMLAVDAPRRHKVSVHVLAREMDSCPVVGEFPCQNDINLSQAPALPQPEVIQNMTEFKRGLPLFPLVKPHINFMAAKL
* hit, by the source's call; ! = not active in a repeat.

SMILES | IDE exosite inh
C/C=C/c1ccc([C@H]2[C@@H](CO)N(C(C)=O)[C@H]2CN(C(C)=O)C2CCCC2)cc1 | 0.277
O=C(Cc1ccccn1)N1CC(=O)N2[C@H](CO)[C@H](c3ccc(-c4ccc(F)cc4)cc3)[C@@H]2C1 | -0.588
O=C(c1cccnc1)N1CC2(C1)[C@H](c1ccccc1)[C@H](CO)N2C(=O)CC1CC1 | -1
COc1ccc(C#Cc2ccc([C@@H]3[C@@H](CO)N4CCCCN(S(=O)(=O)c5cn(C)cn5)C[C@H]34)cc2)cc1 | 0.146
OC[C@H]1[C@H](c2ccc(C#Cc3ccccc3F)cc2)[C@H]2CN(Cc3cncnc3)CCCCN21 | -5.7*
Cc1ccccc1-c1ccc([C@@H]2[C@@H](CO)N3C(=O)CN(C(=O)c4ccncc4)C[C@@H]23)cc1 | -3.55*
CCCNC(=O)N1CC(=O)N2[C@@H](CO)[C@H](c3ccc(C#Cc4ccc(F)cc4)cc3)[C@@H]2C1 | 2.09
CN(C)C(=O)c1cccc(-c2ccc([C@H]3[C@H](CO)N4C(=O)CN(C(=O)C5CCC5)C[C@@H]34)cc2)c1 | 0.831
CN(C)CC#Cc1ccc([C@@H]2[C@H](CO)N3CCCCN(C(=O)c4ccc5c(c4)OCO5)C[C@@H]23)cc1 | 2.13
C[C@H]1CC(=O)NCC/C=C\C[C@@H](c2ccc3c(c2)OCO3)NC1=O | -0.793
COc1cccc(-c2ccc([C@H]3[C@H](C#N)N(C(=O)Cc4ccncc4)[C@H]3CO)cc2)c1 | -2.73
CS(=O)(=O)N1Cc2cc(C(=O)NCC3CC3)nc(-c3cccc(-c4cncnc4)c3)c2[C@H]1CCO | 0.688
O=C(Nc1cccc(F)c1)N1[C@@H]2CNC[C@H]1C2c1ccc(-c2cncnc2)cc1 (stereo not given in full) | -2.72
O=C(Cc1ccccn1)N1CC2(C1)[C@H](c1ccccc1)[C@@H](CO)N2C(=O)c1ccncc1 | -3.71*
COCCNC(=O)C[C@H]1CC[C@@H]2[C@H](COc3ccc(NS(=O)(=O)c4ccc(Cl)cc4)cc3C(=O)N2C)O1 | 0.0604
Cc1cccc(-c2ccc([C@@H]3[C@H]4CN(C(=O)CN5CCOCC5)CC(=O)N4[C@H]3CO)cc2)c1 | -14.7*
CCCC#Cc1ccc([C@H]2[C@@H](CO)N3CCCCN(Cc4cccnc4)C[C@H]23)cc1 | 0.268
CN1C(=O)c2cc(NC(=O)Nc3ccc(Cl)cc3)ccc2OC[C@@H]2O[C@H](CC(=O)NCCN3CCCCC3)CC[C@H]21 | -0.354
Cn1cnc(S(=O)(=O)N[C@H]2CC[C@H](CC(=O)NCC3CCCCC3)O[C@@H]2CO)c1 | 1.98
OC[C@@H]1[C@@H](c2ccc(C#Cc3ccccc3)cc2)[C@@H]2CN(CC3CCOCC3)CCCCN12 | -2.61
CCCC#Cc1ccc([C@@H]2[C@H]3CN(Cc4cncnc4)CCCCN3[C@H]2CO)cc1 | 2.86
CC(=O)N1CCCCN2[C@H](CO)[C@H](c3ccc(-c4cccc(C)c4)cc3)[C@@H]2C1 | 3.58
N#Cc1cccc(-c2ccc(C3[C@@H]4CN(C(=O)C5CCOCC5)C[C@H]3N4)cc2)c1 (stereo not given in full) | 1
COc1ccccc1C#Cc1ccc([C@H]2[C@@H](C#N)N(C(=O)C3CC3)[C@@H]2CO)cc1 | -5.3*
CN(C[C@H]1[C@@H](c2ccccc2)[C@@H](CO)N1C(=O)C1CC1)C(=O)c1ccncc1 | 0.899
SMILES | IDE exosite inh
O=C(C1CCC1)N1CCCCN2[C@H](C1)[C@@H](c1ccc(C#CC3(O)CCCC3)cc1)[C@@H]2CO | -1.08
O=S(=O)(c1cccs1)N1CCCCN2[C@H](C1)[C@H](c1ccc(C3=CCCC3)cc1)[C@@H]2CO | 0.976
CC(=O)N1[C@H](CNC(=O)CN(C)C)[C@@H](c2ccc(C3=CCCCC3)cc2)[C@@H]1CO | -1.1
Cc1cccc(-c2ccc([C@H]3[C@@H](CO)N4C(=O)CN(C(=O)c5cccnc5)C[C@H]34)cc2)c1 | -14.9*
COc1cccc(C#Cc2ccc([C@@H]3[C@H]4CN(C(=O)c5ccccc5)CC(=O)N4[C@H]3CO)cc2)c1 | 3.65
Cc1ccccc1-c1ccc([C@H]2[C@H](CO)N3C(=O)CN(S(C)(=O)=O)C[C@@H]23)cc1 | -1.37
O=C(C1CCOCC1)N1CC(=O)N2[C@H](C1)[C@H](c1ccc(-c3ccccc3F)cc1)[C@@H]2CO | 0.931
CO[C@H]1CN(C)C(=O)c2cc(NC(C)=O)ccc2OC[C@@H](C)N(Cc2ccncc2)C[C@@H]1C | 0.114
C[C@H]1CCCCO[C@@H](CN(C)Cc2ccncc2)[C@@H](C)CN([C@@H](C)CO)C(=O)c2cc(NS(=O)(=O)c3ccc(Cl)cc3)ccc2O1 | 0.56
O=C(Nc1cc(F)ccc1F)N1CCCCN2[C@@H](CO)[C@H](c3ccc(-c4cncnc4)cc3)[C@@H]2C1 | 0.823
CN(C)C(=O)c1cccc(-c2ccc([C@@H]3[C@H]4CN(Cc5cccnc5)CCCCN4[C@H]3CO)cc2)c1 | 2.27
O=S(=O)(c1ccc(F)cc1)N1CCCCN2[C@@H](CO)[C@H](c3ccc(-c4ccccc4)cc3)[C@@H]2C1 | 1.31
C[C@@H]1CN([C@H](C)CO)C(=O)CCCn2nncc2CO[C@H]1CN(C)C(=O)c1ccc2ccn(C)c2c1 | -0.638
Cc1noc(C)c1S(=O)(=O)N(C)C[C@@H]1OCc2cn(nn2)CCCC(=O)N([C@@H](C)CO)C[C@H]1C | -0.269
Cc1ccccc1-c1ccc(C2[C@@H]3CN(C(=O)c4ccc(F)cc4)C[C@H]2N3)cc1 (stereo not given in full) | -10.1*!
Cc1ccc(-c2ccc([C@H]3[C@@H](CO)N4CCCCN(C(=O)Nc5ccccc5)C[C@@H]34)cc2)cc1 | 0.981
CCC(=O)N1[C@H](CNC(=O)COC)[C@H](c2ccc(-c3ccccc3)cc2)[C@@H]1CO | -2.81
CCCC#Cc1ccc([C@@H]2[C@H](CO)N3C(=O)CN(C(=O)Nc4cc(F)ccc4F)C[C@@H]23)cc1 | -0.25
CN1C(=O)c2cc(NC(=O)Nc3ccccc3F)ccc2OC[C@@H]2O[C@H](CC(=O)NCCc3ccncc3)CC[C@H]21 | 0.209
COc1cccc(CN2C[C@@H]3N[C@H](C2)C3c2ccc(-c3ccccc3OC)cc2)c1 (stereo not given in full) | -8.57*!
CO[C@@H]1CN(C)C(=O)c2ccc(NC(=O)c3cc(C)on3)cc2OC[C@H](C)NC[C@H]1C | -1.4
CN(C)CC(=O)N1CCCCN2[C@H](CO)[C@@H](c3ccc(/C=C/c4ccccc4)cc3)[C@@H]2C1 | -12*
CCCNC(=O)N1CC2(CCN(C(=O)c3cccc(F)c3)CC2)c2c([nH]c3cc(OC)ccc23)[C@H]1CO | -0.917
O=C(C1CCC1)N1CC(=O)N2[C@H](C1)[C@H](c1ccc(-c3cccnc3)cc1)[C@@H]2CO | 0.938
CN(C)CC#Cc1ccc([C@H]2[C@H]3CN(C(=O)CN(C)C)CCCCN3[C@H]2CO)cc1 | 4.62
SMILES | IDE exosite inh
COc1ccc(C#Cc2ccc([C@@H]3[C@H](CO)N4CCCCN(S(=O)(=O)c5ccccc5)C[C@@H]34)cc2)cc1 | 1.17
O=C1CN(Cc2ccccc2)C[C@@H]2[C@@H](c3ccc(-c4ccccc4F)cc3)[C@@H](CO)N12 | -4.72*
COc1ccc(NC(=O)N2CC(=O)N3[C@@H](CO)[C@H](c4ccc(Br)cc4)[C@@H]3C2)cc1 | 1.39
COCC(=O)N1CC(=O)N2[C@H](CO)[C@@H](c3ccc(C#CC4CCCC4)cc3)[C@@H]2C1 | 0.272
O=C(Nc1ccc(C(F)(F)F)cc1)Nc1ccc2c(c1)[C@H]1C[C@H](CC(=O)N3CCc4ccccc4C3)O[C@H](CO)[C@H]1O2 | -0.693
CCCC#Cc1ccc2c(c1)[C@H]1[C@H](CCN1S(=O)(=O)c1cccc(F)c1)[C@H](CO)N2C | 1.59
O=C(Nc1ccc(F)cc1)N1CC(=O)N2[C@H](CO)[C@@H](c3ccc(C#Cc4ccc(F)cc4)cc3)[C@H]2C1 | 3.42

From PubChem
